# Laboratory results: PubChem BioAssay (EPA / NIEHS)
# Values joined by “and” are separate entries in the source; they are usually repeats but may differ in a detail not shown here. Identical values can stand only once. Results filed as inconclusive are left out. Active and inactive are the calls of the source. Rule for the calls, unless noted: active = hit-call score of the fitted dose curve at least 0.9, where 1 is the maximum; inconclusive = response in the unintended direction; inactive = score below 0.9.
# Experiment: ACEA_ER_80hr: ACEA Biosciences xCELLigence Real-Time Cell Analysis on Estrogen Receptor Agonism for Proliferation (AID 2282667)
# Conditions: T47D proliferation, impedance (xCELLigence), 80 h
# Summary of the method: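 Estrogen-driven proliferation is captured as electrode impedance in T47D cells 80 h after compound addition. Test articles ran at 8 concentrations, 1:4 dilutions from 100 uM final, in two replicate plates.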
SMILES,outcome,AC50
C=C(C)C(=O)OCCC(F)(F)C(F)(F)C(F)(F)C(F)(F)C(F)(F)C(F)(F)C(F)(F)C(F)(F)F,inactive,
O=C(O)C(F)(F)OC(F)(F)C(F)(F)OC(F)(F)C(F)(F)C(F)(F)C(F)(F)F,inactive,
C=C(C)C(=O)OCCN(C)C,inactive,
O=C1OCc2ccccc21,inactive,
CC/C=C/CCCCCCCCCCOC(C)=O,inactive,
CCOc1ccc(NC(C)=O)cc1,inactive,
OC[C@@H](O)[C@H](O)[C@@H](O)[C@@H](O)CO,inactive,
c1ccc(OCCOc2ccccc2)cc1,inactive,
CCC(=O)OC/C=C(\C)CCC=C(C)C,,0.0916 µM (active)
C=CC(C)CCCC(C)(C)O (configuration not stated),inactive,
O=S(=O)(O)CCCN1CCOCC1,inactive,
C=C(C)C(=O)OCCOCCOC(=O)C(=C)C,inactive,
COc1ccc(N)c(C)c1,,43.5 µM (active)
c1ccc(Cc2ccccc2)cc1,inactive,
c1ccc2c(c1)-c1ccc3ccc4cccc5cc-2c1c3c45,inactive,
C=C1CC[C@H]2O[C@]2(C)CC[C@@H]2[C@@H]1CC2(C)C,inactive,
CC(C)CCOC(=O)CC(C)C,inactive,

SMILES,outcome,AC50
CN(C)C(=O)Nc1ccccc1,inactive,
ClCCOCCOCCCl,inactive,
CCCCOC(=O)C(C)OC(=O)CCC (configuration not stated),inactive,
O=S(=O)(O)c1cc(O)c(O)c(S(=O)(=O)O)c1,inactive,
COC(=O)c1cccc(C(=O)OC)c1,inactive,
Cc1cc(N)n(-c2ccccc2)n1,inactive,
CCCCOCCOC(=O)c1ccccc1C(=O)OCCOCCCC,inactive,
CCOC(=O)COC(=O)c1ccccc1C(=O)OCC,inactive,
Cc1cc(O)c2c(c1)C(=O)c1cc(O)cc(O)c1C2=O,,0.493 µM (active)
O=C1CCC(=O)N1,inactive,
CCCCCCCCSCc1cc(C)c(O)c(CSCCCCCCCC)c1,inactive,
C=COCC1CCC(COC=C)CC1 (configuration not stated),inactive,
CC(CO)c1ccccc1 (configuration not stated),inactive,
CCO[Si](CC)(OCC)OCC,inactive,
CC(C)(O)CCc1ccccc1,inactive,
CCCCCCCC(=O)N(C)C,inactive,

# Experiment: APR_HepG2_CellCycleArrest_24hr: Apredica 24-hour HepG2 Assay for Cell Cycle Arrest (AID 2282905; active = hit-call score of the fitted dose curve at least 0.9, where 1 is the maximum; inactive = score below 0.9;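 note: cell cycle arrest scored as ratio of 2N to 4N nuclear DNA content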)
# Conditions: imaging, actives raise or lower the signal
# Protocol: (§1) APR_HepG2_24hr is a cell-based, multiplexed-readout assay that uses HepG2, a human liver cell line, with measurements taken at 24 hours after chemical dosing in a 384-well plate.APR_HepG2_CellCycleArrest_24hr is one of 10 assay component(s) measured or calculated from the APR_HepG2_24hr assay. It is designed to make measurements of cell phenotype, a form of morphology reporter, as detected with fluorescence intensity signals by HCS Fluorescent Imaging technology.Data from the assay component APR_HepG2_CellCycleArrest_24hr was analyzed into 1 assay endpoint. This assay endpoint, APR_HepG2_CellCycleArrest_24hr, was analyzed with bidirectional fitting relative to DMSO as the negative control and baseline of activity. Using a type of morphology reporter, measures of all nuclear dna for gain or loss-of-signal activity can be used to understand the signaling at the pathway-level as they relate to the gene . Furthermore, this assay endpoint can be referred to as a primary readout, because this assay has produced multiple assay endpoints where this one serves a signaling function. To generalize the intended target to other relatable targets, this assay endpoint is annotated to the cell cycle intended target family, where the subfamily is arrest.
# (§2) Cells were treated with dimethyl sulfoxide (DMSO) as a solvent control at a final concentration of 0.5% v/v or with compounds in DMSO with a resulting final DMSO concentration of 0.5% v/v. Compound treatment was done at concentrations of 0.39, 0.78, 1.56, 3.12, 6.24, 12.5, 25, 50, 100, and 200 uM in duplicate on each plate. Cells were treated with compounds for 1, 24, or 72 hr. Carbonyl […] m-chloro-phenylhydrazone (CCCP) and taxol were used as positive controls for mitochondrial function and cytoskeletal stability, respectively; DMSO served as the negative control for this experiment. Cells were fixed by the direct addition of 50 uL formaldehyde in Hank's Balanced Salt Solution (HBSS) to a final concentration of 3.7%. After incubation in the fixation medium for 30 min at room temperature (293-298 K), cells were rinsed twice with HBSS and treated with cell permeabilization buffer (16 uL of 0.5% Triton X-100) for 10 min at room temperature (293-298 K) before labeling. For mitochondrial membrane potential and mitochondrial measurements, pre-fixed cells were incubated with 50 uL of MitoTracker Red CMXRos (Invitrogen) at a concentration of 250 nM for 30 min before fixation. In the remaining cases, post-fixed cells were labeled by incubation with a multiplexed mixture of primary antibodies in HBSS for 60 min at room temperature (293-298 K) to detect immunoreactivity of c-Jun (1:500), phospho-histone H3 (1:100), phospho-histone H2A.x (1:200), p53 (1:400), alpha-tubulin (1:200) and Hoechst 33342 (2 ug/mL). […]
SMILES,outcome,AC50
O=C(c1ccc(OCCN2CCCCC2)cc1)c1c(-c2ccc(O)cc2)sc2cc(O)ccc12,inactive,
CC/C(=C(\c1ccccc1)c1ccc(OCCN(C)C)cc1)c1ccccc1,inactive,
C[C@]12CC[C@@H]3c4ccc(O)cc4CC[C@H]3[C@@H]1CC[C@@H]2O,inactive,
C#C[C@]1(O)CC[C@H]2[C@@H]3CCc4cc(O)ccc4[C@H]3CC[C@@]21C,,36.8 µM (active)

# Experiment: APR_HepG2_NuclearSize_24hr: Apredica 24-hour HepG2 Assay for Nuclear Size (AID 2282907; active = hit-call score of the fitted dose curve at least 0.9, where 1 is the maximum; inactive = score below 0.9)
# Conditions: high-content imaging, actives raise or lower the signal
# Summary of the method: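 HepG2 human liver cells were exposed for 24 hr to compounds at 0.39–200 uM (ten concentrations, duplicate) in 0.5% v/v DMSO. They were then formaldehyde-fixed, Triton-permeabilized and Hoechst 33342-stained, and nuclear diameter was imaged at 20x. Bidirectional fits were made against DMSO.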
row,SMILES,outcome
1,O=C(c1ccc(OCCN2CCCCC2)cc1)c1c(-c2ccc(O)cc2)sc2cc(O)ccc12,inactive
2,CC/C(=C(\c1ccccc1)c1ccc(OCCN(C)C)cc1)c1ccccc1,inactive
3,C[C@]12CC[C@@H]3c4ccc(O)cc4CC[C@H]3[C@@H]1CC[C@@H]2O,inactive
4,C#C[C@]1(O)CC[C@H]2[C@@H]3CCc4cc(O)ccc4[C@H]3CC[C@@]21C,inactive

# Experiment: APR_HepG2_CellLoss_24hr: Apredica 24-hour HepG2 Assay for Cell Loss (AID 2282908; active = hit-call score of the fitted dose curve at least 0.9, where 1 is the maximum; inactive = score below 0.9;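 for AC50: fit in both directions so a hit may be cell loss or gain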)
# Conditions: high-content imaging
# Summary of the method: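 Compounds were tested at 0.39–200 uM in duplicate with 0.5% v/v DMSO final. Cells were then fixed in 3.7% formaldehyde, Hoechst 33342 nuclei were imaged at 20x by HCS, and cell number was fitted bidirectionally against DMSO.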
SMILES,outcome,AC50
O=C(c1ccc(OCCN2CCCCC2)cc1)c1c(-c2ccc(O)cc2)sc2cc(O)ccc12,inactive,
CC/C(=C(\c1ccccc1)c1ccc(OCCN(C)C)cc1)c1ccccc1,,14.5 µM (active) and 17.8 µM (active)
C[C@]12CC[C@@H]3c4ccc(O)cc4CC[C@H]3[C@@H]1CC[C@@H]2O,,18.7 µM (active)
C#C[C@]1(O)CC[C@H]2[C@@H]3CCc4cc(O)ccc4[C@H]3CC[C@@]21C,,24.3 µM (active)

# Experiment: APR_HepG2_MicrotubuleCSK_24hr: Apredica 24-hour HepG2 Assay for Microtubule CSK Stabilty (AID 2282909; active = hit-call score of the fitted dose curve at least 0.9, where 1 is the maximum; inactive = score below 0.9)
# Conditions: HepG2 microtubule cytoskeleton imaging, actives raise or lower the signal
# Summary of the method: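 HepG2 cells exposed 24 h to compounds at 0.39–200 uM (duplicate, 0.5% v/v DMSO final), then fixed, permeabilized and immunostained for alpha-tubulin with Hoechst 33342. Cytoskeleton imaged at 20x; bidirectional fit versus DMSO baseline.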
SMILES,outcome,AC50
O=C(c1ccc(OCCN2CCCCC2)cc1)c1c(-c2ccc(O)cc2)sc2cc(O)ccc12,inactive,
CC/C(=C(\c1ccccc1)c1ccc(OCCN(C)C)cc1)c1ccccc1,,35.4 µM (active) and 44.5 µM (active)
C[C@]12CC[C@@H]3c4ccc(O)cc4CC[C@H]3[C@@H]1CC[C@@H]2O,,32.4 µM (active)
C#C[C@]1(O)CC[C@H]2[C@@H]3CCc4cc(O)ccc4[C@H]3CC[C@@]21C,inactive,

# Experiment: APR_HepG2_MitoticArrest_24hr: Apredica 24-hour HepG2 Assay for Mitotic Arrest (AID 2282910; active = hit-call score of the fitted dose curve at least 0.9, where 1 is the maximum; inactive = score below 0.9)
# Conditions: high-content imaging, actives raise or lower the signal
# Protocol: as §1, with “plate.APR_HepG2_MitoticArrest_24hr” for “plate.APR_HepG2_CellCycleArrest_24hr”, “APR_HepG2_MitoticArrest_24hr” for “APR_HepG2_CellCycleArrest_24hr”, “APR_HepG2_MitoticArrest_24hr,” for “APR_HepG2_CellCycleArrest_24hr,”, “protein” for “all nuclear dna”
# as §2
SMILES,outcome,AC50
O=C(c1ccc(OCCN2CCCCC2)cc1)c1c(-c2ccc(O)cc2)sc2cc(O)ccc12,inactive,
CC/C(=C(\c1ccccc1)c1ccc(OCCN(C)C)cc1)c1ccccc1,,7.3 µM (active) and 6.94 µM (active)
C[C@]12CC[C@@H]3c4ccc(O)cc4CC[C@H]3[C@@H]1CC[C@@H]2O,,22.6 µM (active)
C#C[C@]1(O)CC[C@H]2[C@@H]3CCc4cc(O)ccc4[C@H]3CC[C@@]21C,,10.9 µM (active)

# Experiment: APR_HepG2_MitoMembPot_24hr: Apredica 24-hour HepG2 Assay for Mitochondrial Membrane Potential (AID 2282911; active = hit-call score of the fitted dose curve at least 0.9, where 1 is the maximum; inactive = score below 0.9)
# Conditions: imaging, actives raise or lower the signal
# Summary of the method: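 Mitochondrial dye uptake (MitoTracker Red CMXRos, 250 nM, 30 min pre-fixation) in HepG2 after 24 hr compound exposure, 0.39–200 uM; ArrayScan images at 20x, activity fitted in both directions relative to DMSO.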
SMILES,outcome,AC50
O=C(c1ccc(OCCN2CCCCC2)cc1)c1c(-c2ccc(O)cc2)sc2cc(O)ccc12,inactive,
CC/C(=C(\c1ccccc1)c1ccc(OCCN(C)C)cc1)c1ccccc1,,39.2 µM (active) and 24.9 µM (active)
C[C@]12CC[C@@H]3c4ccc(O)cc4CC[C@H]3[C@@H]1CC[C@@H]2O,inactive,
C#C[C@]1(O)CC[C@H]2[C@@H]3CCc4cc(O)ccc4[C@H]3CC[C@@]21C,inactive,
